From PubChem BioAssay
Hits are enriched below; roughly 28% of the tested compounds scored in any of these assays.
CD11b adhes inh: inhibitors of human CD11b/CD18 binding to fibrinogen; P05107+P11215; K562 CD11b/CD18 adhesion to fibrinogen, ATPlite luminescence; Mn2+ added to activate the integrin; inhibition, % at 10 µM; 0.54% of 93,000 active;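 active = primary inhibition of 50% or more at 10 µM, then 40% or more on retest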
Target sequence (P05107 whole entry, looked up, other chains not shown): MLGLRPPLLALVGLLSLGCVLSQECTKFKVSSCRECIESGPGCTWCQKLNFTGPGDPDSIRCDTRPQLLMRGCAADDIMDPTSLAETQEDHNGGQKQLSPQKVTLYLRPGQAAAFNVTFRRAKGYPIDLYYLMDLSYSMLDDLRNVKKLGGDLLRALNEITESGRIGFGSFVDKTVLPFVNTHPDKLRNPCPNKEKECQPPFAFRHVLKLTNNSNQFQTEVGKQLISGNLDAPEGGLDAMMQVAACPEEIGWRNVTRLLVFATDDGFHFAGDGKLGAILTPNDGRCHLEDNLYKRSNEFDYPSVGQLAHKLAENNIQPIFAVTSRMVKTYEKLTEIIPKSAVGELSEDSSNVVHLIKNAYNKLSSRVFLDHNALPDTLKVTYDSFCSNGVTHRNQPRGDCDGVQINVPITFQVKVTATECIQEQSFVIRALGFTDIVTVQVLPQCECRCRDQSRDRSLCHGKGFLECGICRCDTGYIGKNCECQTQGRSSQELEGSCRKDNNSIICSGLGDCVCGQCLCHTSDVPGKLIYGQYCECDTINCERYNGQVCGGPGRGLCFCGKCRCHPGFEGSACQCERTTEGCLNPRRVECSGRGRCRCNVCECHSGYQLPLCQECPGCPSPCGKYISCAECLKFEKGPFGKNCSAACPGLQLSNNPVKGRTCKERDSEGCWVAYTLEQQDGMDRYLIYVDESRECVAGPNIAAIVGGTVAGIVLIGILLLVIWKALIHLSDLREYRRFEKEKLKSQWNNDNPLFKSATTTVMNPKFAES
CYP2C19 inh: inhibitors of human CYP2C19; P33261; CYP2C19 Supersomes, luciferin-H EGE luminescence, 30 min; inhibition, % at 5 µM; 21% of 96,000 active; AID 778;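 active = CYP2C19 inhibition above a set limit at 5 µM in the primary screen, cut at about 50% in these data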;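 note: plate controls were negative control wells for no effect and 2.5 mM tranylcypromine positive control for full effect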
CD11b adhes enh: CD11b/CD18-fibrinogen binding enhancement | activation, % at 10 µM | P05107+P11215 | K562 CD11b/CD18 adhesion to fibrinogen, ATPlite luminescence | AID 1499 | 0.07% of 93,000 active;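 active = 10 µM primary screen giving 50% or more activity, confirmed by 40% or more on retest at that dose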
CYP2C9 inh: inhibitors of human CYP2C9. AID 777. CYP2C9 Supersomes, luciferin-H conversion, luminescence. 20% of 96,000 active. P11712. inhibition, % at 5 µM;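 active = blocking of liver enzyme CYP2C9 beyond about 50% at 5 µM, limit read from the data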
CYP2C19 act: increases human CYP2C19 enzyme activity; 96,000 tested, under 10 active; activation factor at 5 µM; recombinant CYP2C19, luciferin-H EGE luminescence; stronger effect = higher value; 0 = fully inhibited enzyme, 1 = untreated enzyme; P33261;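 active = activation factor of at least 2 at 5 µM in the primary screen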;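 note: 0 = wells with 2.5 mM tranylcypromine and 1 = vehicle-only wells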
CYP2C9 activ: CYP2C9 (human) activation | P11712 | recombinant CYP2C9, luciferin-H conversion, luminescence; stronger effect = higher value; factor 1 = untreated enzyme, 0 = blocked | activation factor at 5 µM | 1.4% of 96,000 active;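 active = activation factor of 2 or more for CYP2C9 at a 5 µM dose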;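 note: 0 = sulfaphenazole-blocked wells and 1 = vehicle-only wells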
An asterisk follows results filed as active; · = not tested or not shown.

SMILES	CD11b adhes inh	CYP2C19 inh	CD11b adhes enh	CYP2C9 inh	CYP2C19 act	CYP2C9 activ
CN(C)/C=C1\C(=O)N(c2ccc(Oc3ccccc3)cc2)CS1=O (centres undefined)	2	4	5	7	1	0.9
C=CCn1cnc2c(c1=O)c1nc3ccccc3nc1n2Cc1ccccc1	-5	0	2	-9	1	1.1
CC(=O)NC(CCS(C)(=O)=O)C(=O)Nc1cccc2ccccc12 (centres undefined)	-15	6	-1	54*	0.9	0.5
CCCCC(=O)Oc1ccccc1C1SCc2cc(C)c(C)cc2CS1	5	1	-6	15	1	0.8
CCOC(=O)Cn1nc(C)n(-c2ccc(C(C)C)cc2)c1=O	·	11	·	19	0.9	0.8
O=C(Nc1cc(C(F)(F)F)ccc1N1CCOCC1)c1cccs1	-30	59*	2	15	0.4	0.9
Nc1cc(-c2ccc(Br)cc2)nn1S(=O)(=O)c1ccccc1	-11	8	5	35	0.9	0.7
CCCCN(C)CCNS(=O)(=O)c1ccc2c(c1)n(C)c(=O)c(=O)n2C	-2	-10	16	-7	1.1	1.1
O=C(Nc1ccccc1N1CCN(C(=O)c2ccc(Cl)cc2)CC1)c1cccnc1	-8	88*	17	93*	0.1	0.1
COC(=O)c1nn(-c2ccccc2)c(=O)cc1Oc1ccc(Cl)cc1	-8	24	2	8	0.8	0.9
COc1ccc(NC(=O)c2noc3c2CCC3)cc1	-5	62*	3	27	0.4	0.7
CCOC(=O)N1CCN(c2cc(=O)n(-c3ccc(OCC)cc3)c(=O)[nH]2)CC1	-8	2	-1	-3	1	1
COc1ccccc1CNC(=O)C1CC(c2ccccc2[N+](=O)[O-])=NO1 (centres undefined)	·	43	·	-180	0.6	2.8*
COc1cc(C2C(C(=O)OC(C)C)=C(C)Nc3ncnn32)cc(OC)c1OC (centres undefined)	-3	20	-2	78*	0.8	0.2
O=C(Nc1ccccc1C(=O)NCc1ccccc1)c1ccccc1	-13	16	-3	54*	0.8	0.5
COc1cccc(C2=NOC(C(=O)Nc3ccc(OC)c(OC)c3)C2)c1 (centres undefined)	9	13	-4	-12	0.9	1.1
COc1ccc(CCN(Cc2cccs2)S(=O)(=O)c2ccc(S(=O)(=O)N(C)C3CCCCC3)cc2)cc1OC	11	·	16	·	·	·
CC(C)(C)c1ccc(S(=O)(=O)NCCOCC(F)(F)C(F)F)cc1	6	97*	-2	-141	0	2.4*
COc1ccc(Br)cc1C(=O)Nc1ccccc1-c1ccccc1	-17	31	-1	17	0.7	0.8
CCOC(=O)C1CCN(S(=O)(=O)c2ccc(Br)c(OCC)c2)CC1	4	40	-1	-13	0.6	1.1
O=C(Nc1ccccn1)C(F)(F)C(F)(F)C(F)(F)C(F)(F)C(=O)Nc1ccccn1	-32	·	-4	·	·	·
O=C(Nc1nc2ccccc2[nH]1)c1ccccc1F	48	95*	-4	81*	0	0.2
O=C(NCCCCNC(=O)c1c(F)c(F)c(F)c(F)c1F)c1c(F)c(F)c(F)c(F)c1F	2	-19	0	1	1.2	1
CCOC(=O)CSc1ccc(-c2nc3ccccc3[nH]2)cn1	6	30	-5	17	0.7	0.8
CC(C)NC(=O)c1ccccc1-c1nc(-c2ccccc2Cl)no1	-2	17	-6	79*	0.8	0.2
SMILES	CD11b adhes inh	CYP2C19 inh	CD11b adhes enh	CYP2C9 inh	CYP2C19 act	CYP2C9 activ
COc1cccc2c(=O)n(CC(=O)Nc3ccc(F)cc3F)ccc12	-18	56*	2	21	0.4	0.8
O=C(Nc1cccc(F)c1)Nc1ccccn1	1	21	-4	22	0.8	0.8
Fc1ccc(Oc2nccc(-c3ccc(Cl)cc3)n2)cc1	21	40	-6	8	0.6	0.9
Cc1cc(C)n2c(SCC(=O)Nc3ncc(C(F)(F)F)cc3Cl)nnc2n1	0	26	-3	63*	0.7	0.4
O=C(c1ccc(CS(=O)(=O)c2ccc(Br)cc2)o1)N1CCCCCC1	4	80*	-3	-29	0.2	1.3
O=C(NNC(=O)c1ccccc1-n1cccc1)c1ccc(Cl)c(Cl)c1	·	50*	·	-49	0.5	1.5
